The values below come from PubChem BioAssay (Tox21).

Assay [1] concerns the target Thyrotropin receptor (Homo sapiens) (UniProt P16473). As to the kind of experiment: qHTS assay to identify small molecule agonists of the thyroid stimulating hormone receptor (TSHR) signaling pathway (AID 1224843; calls by dose curve; also: nearly all actives have a fitted effect of over 45% in size). The method, boiled down: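 TSHR-HEK293 cells in agonist mode, 30 min room-temperature step, then cAMP measured by competitive HTRF (cAMP-d2 with anti-cAMP cryptate) after 1 h at room temperature. Tested at 15 concentrations in triplicate.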
Background: Quantitative high-throughput screening tests each substance at several concentrations.

The nature of assay [2]: qHTS assay to identify small molecule agonists of the hypoxia (HIF-1) signaling pathway - cell viability counter screen (AID 1224844; calls by dose curve; also: nearly all actives have a fitted effect of over 50% in size). The method, boiled down: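 HRE-bla ME-180 cells, 2,000/well in 0.5% dialyzed FBS medium, treated 17 h at 37C with compounds. Viability read in the same wells as the bla reporter, by CellTiter-Glo luminescence after 30 min at room temperature.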

Assay [3] in a line: qHTS assay to identify small molecule agonists of H2AX (AID 1224845; active = well fitted activation curve with a large enough effect in the signal ratio in the repeat runs, not every such curve was filed as active; the % refers to the signal ratio). An outline of the steps: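 Wild-type CHO-K1 cells, plated overnight, exposed 3hr at 37C to 15 concentrations (0.76% DMSO final). Lysed, then HTRF anti-pH2AX (S139) cryptate and anti-H2AX-d2 antibodies, 24 hr room temperature; 665/620 nm emission read.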
Assay [4] is described as follows: qHTS assay to identify small molecule agonists of the hypoxia (HIF-1) signaling pathway (AID 1224846; active = well fitted activation curve with a large enough effect in the signal ratio in the repeat runs, not every such curve was filed as active; the % refers to the signal ratio). An outline of the steps:
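HRE-bla ME-180 beta-lactamase reporter cells in medium with 0.5% dialyzed FBS, pre-incubated 5 h then exposed to compounds 17 h at 37C, 5% CO2; reporter induction read with CCF4-AM FRET substrate.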

The nature of assay [5]: qHTS assay to identify small molecule agonists of H2AX - cell viability counter screen (AID 1224847; calls by dose curve; also: top concentration of the series differs between compounds; nearly all actives have a fitted effect of over 30% in size). An outline of the steps:
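Cytotoxicity counter screen in wild-type CHO-K1 cells: a 3 hr compound treatment at 37C across 15 concentrations, followed by CellTiter-Glo luminescence to gauge viable cells.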

Assay [6] is described as follows: qHTS RealTime-Glo MT Cell Viability Assay in HepG2 cells - 24 hour (AID 1224867). Also: nearly all actives have a fitted effect of over 50% in size. The method, boiled down:
(§1)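 Real-time, nonlytic viability: 600 HepG2 cells/well mixed with NanoLuc enzyme plus prosubstrate; 5 h settle, compound (DMSO) added by pintool; luminescence monitored over 40 h at 37 C.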

Assay [7] is described as follows: qHTS RealTime-Glo MT Cell Viability Assay in HEK293 cells - 32 hour (AID 1224868). Also: top concentration of the series differs between compounds; nearly all actives have a fitted effect of over 50% in size. An outline of the steps:
(§2)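 Cells + reagent dispensed (600 cells/well, HEK293) → 5 h at 37 C/5% CO2 → 23 nL compound in DMSO pinned → 40 h at 37 C → luminescence read at 0, 8, 16, 24, 32, 40 h.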

The nature of assay [8]: A CellTox Green Cytotoxicity Assay to monitor cytotoxicity in HEK293 cells - 0 hour (AID 1224869). Also: nearly all actives have a fitted effect of over 50% in size. Also: potency is read from the fitted curve at half-maximal effect. An outline of the steps:
(§3)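 HEK293 cells, 600/well, were preincubated 5 hours and then exposed to compounds at 37 C for up to 40 hours. A cell-impermeant cyanine dye staining dead-cell DNA was read by fluorescence at 0, 8, 16, 24, 32 and 40 h time points.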

A short description of assay [9]: qHTS RealTime-Glo MT Cell Viability Assay in HepG2 cells - 40 hour (AID 1224870). Also: nearly all actives have a fitted effect of over 50% in size. An outline of the steps:
(§4)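 HepG2 cells (600/well) mixed with RealTime-Glo MT reagent, settled 5 h at 37 C/5% CO2 before compound addition. Nonlytic NanoLuc luminescence from viable-cell prosubstrate reduction read repeatedly during 40 h treatment at 37 C.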

Assay [10] can be described thus: A CellTox Green Cytotoxicity Assay to monitor cytotoxicity in HEK293 cells - 40 hour (AID 1224871). Also: nearly all actives have a fitted effect of over 45% in size. An outline of the steps: as §3
The nature of assay [11]: qHTS RealTime-Glo MT Cell Viability Assay in HEK293 cells - 16 hour (AID 1224872). The method, boiled down: as §2
Assay [12] can be described thus: qHTS RealTime-Glo MT Cell Viability Assay in HepG2 cells - 8 hour (AID 1224873). Also: nearly all actives have a fitted effect of over 55% in size. The method, boiled down:
as §4

A short description of assay [13]: qHTS RealTime-Glo MT Cell Viability Assay in HEK293 cells - 40 hour (AID 1224874). Also: nearly all actives have a fitted effect of over 50% in size. The conditions noted are these: RealTime-Glo luminescence; max response: stronger effect = lower value. The method, boiled down:
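600 cells/well were plated with the nonlytic NanoLuc/prosubstrate reagent, pre-incubated 5 h, then given 23 nL of compound in DMSO. Incubation at 37 C for 40 h, with luminescence from viable-cell-reduced substrate read repeatedly from 0 h.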

Assay [14] in a line: A CellTox Green Cytotoxicity Assay to monitor cytotoxicity in HEK293 cells - 24 hour (AID 1224875). Also: nearly all actives have a fitted effect of over 45% in size. The method, boiled down: as §3
Assay [15] in a line: A CellTox Green Cytotoxicity Assay to monitor cytotoxicity in HepG2 cells - 16 hour (AID 1224876). Also: nearly all actives have a fitted effect of over 45% in size. Also: potency is read from the fitted curve at half-maximal effect. An outline of the steps:
(§5)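 HepG2 cells, 600/well, preincubated 5 h with CellTox Green dye, then exposed to Tox21 compounds in DMSO at 37 C for up to 40 h. Dead-cell DNA fluorescence read at the indicated time point.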

A short description of assay [16]: qHTS RealTime-Glo MT Cell Viability Assay in HepG2 cells - 32 hour (AID 1224877). Also: nearly all actives have a fitted effect of over 55% in size. The method, boiled down: as §1
Assay [17] is described as follows: A CellTox Green Cytotoxicity Assay to monitor cytotoxicity in HepG2 cells - 40 hour (AID 1224879). Also: nearly all actives have a fitted effect of over 40% in size. Also: potency is read from the fitted curve at half-maximal effect. An outline of the steps:
as §5

The nature of assay [18]: qHTS assay to identify small molecule agonists of the estrogen related receptor (ERR) signaling pathway from Tox21 library (AID 1224849; calls by dose curve; also: nearly all actives have a fitted effect of over 15% in size). Particulars: ERR reporter cell line, ONE-Glo luciferase, 18 h. An outline of the steps: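 ERR reporter cells (NTP line) pre-incubated 6 hours at 37 C, then exposed to compounds for 18 hours at 37 C. ONE-Glo luciferase luminescence was read after 30 minutes at room temperature.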

A short description of assay [19]: A CellTox Green Cytotoxicity Assay to monitor cytotoxicity in HepG2 cells - 24 hour (AID 1224878). Also: nearly all actives have a fitted effect of over 45% in size. An outline of the steps: as §5
Assay [20] is described as follows: qHTS assay to identify small molecule antagonists of the estrogen related receptor (ERR) signaling pathway from Tox21 library (AID 1224848). Also: nearly all actives have a fitted effect of over 50% in size. An outline of the steps: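 ERR reporter cell line (from NTP) seeded 2,000 cells/well, rested 6 h at 37 C/5% CO2, then pin-dosed with compounds in DMSO. After 18 h at 37 C, ONE-Glo added; luminescence read after 30 min at room temperature.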

Values joined by “and” are separate entries in the source; they are usually repeats but may differ in a detail not shown here. Equal values may be shown once. Records with an inconclusive call do not appear. Some compounds were tested as several samples or in several runs, with calls that do not always agree. Active and inactive are the calls of the source. Unless noted, calls follow the shape of the dose curve; as a rule, active = well fitted curve in the direction sought with a large enough effect in the repeat runs; inconclusive = weak or mixed curves; inactive = no such curve, though single readings can be large; an effect the other way counts as inactive or inconclusive.
% is scaled to controls: 0 for no effect and ±100 for the full control effect.

Thyrotropin receptor (Homo sapiens), sequence (P16473 whole entry, looked up): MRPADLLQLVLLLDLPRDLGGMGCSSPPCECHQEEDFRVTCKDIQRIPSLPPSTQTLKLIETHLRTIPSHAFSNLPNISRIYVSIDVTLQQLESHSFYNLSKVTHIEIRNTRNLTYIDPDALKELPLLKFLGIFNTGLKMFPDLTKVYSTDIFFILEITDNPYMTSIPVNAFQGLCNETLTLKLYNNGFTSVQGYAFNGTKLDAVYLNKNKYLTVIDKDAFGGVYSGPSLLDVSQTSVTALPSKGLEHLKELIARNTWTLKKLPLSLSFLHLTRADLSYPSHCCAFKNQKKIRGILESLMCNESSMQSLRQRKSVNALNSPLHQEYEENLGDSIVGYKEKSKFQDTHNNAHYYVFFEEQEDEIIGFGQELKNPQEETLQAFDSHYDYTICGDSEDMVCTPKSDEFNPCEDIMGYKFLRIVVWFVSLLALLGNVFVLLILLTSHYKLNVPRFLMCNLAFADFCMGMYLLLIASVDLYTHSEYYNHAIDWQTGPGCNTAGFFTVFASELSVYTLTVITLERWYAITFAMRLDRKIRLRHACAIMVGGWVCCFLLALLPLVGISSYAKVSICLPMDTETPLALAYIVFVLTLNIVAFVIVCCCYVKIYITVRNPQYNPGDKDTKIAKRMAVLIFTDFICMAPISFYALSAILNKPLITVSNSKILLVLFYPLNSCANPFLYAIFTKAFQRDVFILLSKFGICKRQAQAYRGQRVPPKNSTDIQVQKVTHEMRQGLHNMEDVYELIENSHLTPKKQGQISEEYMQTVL

For `COP(=S)(OC)SCN1C(=O)c2ccccc2C1=O`, the Potency entry in [1], in assay [2], in [3], in assay [5], in assay [7] and in assay [8] was “inactive” each time. For the same compound, the Potency result in assay [10], in assay [14], in assay [15] and in [17] was “inactive” each time. For the same compound, the outcome in assay [4], in assay [6], in assay [9], in assay [11], in [12] and in assay [16] was inactive. In addition, the max response in assay [13] is 11.4% (inactive) and 4.29% (inactive) and 1.87% (inactive).
Consider `CCOc1ccc(N)cc1`, for which the Potency result in [1], in assay [2], in assay [3], in assay [7], in assay [8] and in [10] was “inactive” throughout. The Potency result in assay [14], in assay [15], in [19] and in [17] was “inactive” in each case. Also, the compound was classed as inactive in assay [4], in [6], in assay [9], in assay [11], in assay [12] and in assay [16]. Moreover, the activity change, positive = activation in assay [18] (at 92.4 µM (top of the series)) is -23.9% (inactive) and -14.2% (inactive).
For the compound `Cc1ccc(N)cc1`, the Potency result in [1], in assay [2], in assay [3], in assay [20], in assay [7] and in assay [8] was “inactive” each time. Besides, the Potency entry in [10], in [14], in [15], in assay [19] and in assay [17] was “inactive” each time. Besides, the compound was called inactive in assay [4], in [6], in assay [9], in [11], in assay [12] and in assay [16]. Also, the activity change, positive = activation in [18] (at 92.4 µM (top of the series)) is 14.9% (active) and 11.9% (inactive).
Regarding `CC(C)CCCCCCOC(=O)c1ccccc1C(=O)OCCCCCCC(C)C`, the Potency entry in assay [1], in assay [2], in assay [3], in assay [5], in assay [7] and in [8] was “inactive” each time. The Potency result in [10], in assay [14], in assay [15] and in assay [17] was “inactive” throughout. For the same compound, the outcome in assay [4], in [6], in assay [9], in assay [11], in assay [12] and in [16] was inactive.
Turning to `[N-]=[N+]=CC(=O)OC[C@H](N)C(=O)O`, the Potency entry in [1], in assay [2], in assay [3], in [5], in assay [20] and in assay [7] was “inactive” in each case. Besides, the Potency entry in assay [10] and in assay [14] was “inactive” in each case. Also, the activity change, positive = activation in assay [18] (at 42.5 µM (top of the series)) is 3.09% (inactive); in assay [18] (at 92.4 µM (top of the series)), 5.95% (inactive). The compound was called inactive in assay [6], in [9], in assay [11], in assay [12] and in assay [16]. Besides, the Potency in [8] is 38.9 µM (active) and inactive; in assay [15] it was 27.5 µM (active) and inactive; in assay [17] it was 43.6 µM (active) and inactive. Further, the max response in [13] was 8.97% (inactive) and 11.4% (inactive).
Take `Cc1cc(O)ccc1Cl`: the Potency entry in assay [1], in assay [2], in assay [3], in assay [20], in [7] and in assay [8] was “inactive” throughout. Besides, the Potency result in assay [10], in [14], in [15], in [19] and in assay [17] was “inactive” each time. For the same compound, the compound was classed as inactive in assay [4], in [6], in assay [9], in [11], in assay [12] and in [16]. Besides, the activity change, positive = activation in assay [18] (at 42.5 µM (top of the series)) is 6.83% (inactive); in [18] (at 92.4 µM (top of the series)) it was 0.807% (inactive) and 6.83% (inactive). Also, the max response in assay [13] is -0.728% (inactive) and -2.63% (inactive) and 0.546% (inactive).
Consider `CCNc1nc(Cl)nc(NC(C)C)n1`, for which the Potency result in [1], in [2], in [3], in [20], in assay [7] and in assay [8] was “inactive” each time. In addition, the Potency entry in assay [10], in assay [14], in [15], in assay [19] and in assay [17] was “inactive” in each case. Also, the compound was classed as inactive in assay [4], in assay [6], in assay [9], in assay [11], in assay [12] and in [16]. The activity change, positive = activation in assay [18] (at 92.4 µM (top of the series)) is -5.74% (inactive) and -1.44% (inactive).
